# Experimental data as given in article PMC5540273 (PLoS ONE, 2017).
# Key:
# Conditions in all cases: concentration: 1 μM, replicates: in singlicate; n = 1
# [1] = test system: SRPK1
# [2] = test system: SRPK2
# [3] = test system: SRPK3
# [4] = test system: STK16
# [5] = test system: STK33
# [6] = test system: STK35
# [7] = test system: STK36
# [8] = test system: STK39
# [9] = test system: SYK
# [10] = test system: SgK110
# 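Further: KINOMEscan kinase panel screen.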
SMILES,%Inh [1],%Inh [2],%Inh [3],%Inh [4],%Inh [5],%Inh [6],%Inh [7],%Inh [8],%Inh [9],%Inh [10]
CCS(=O)(=O)c1ccc(OC)c(Nc2ncc(-c3ccc(F)cc3)o2)c1.Cl [GW591947],30%,0%,0%,1%,12%,0%,0%,11%,48%,0%
CCc1nc(-c2cccc(C)c2)c(-c2ccncc2)s1,0%,0%,15%,23%,0%,0%,15%,0%,23%,0%
COC(=O)c1c(-c2ccccc2)c2cc(Br)ccc2c(=O)n1Cc1ccc(NC(=O)CCC(=O)O)cc1,0%,10%,20%,15%,0%,0%,8%,14%,0%,0%
COc1ccc(CNC(=O)NC2CCN(c3ccnc(Nc4ccc(F)cc4)n3)C2)cc1 (centres unmarked) [GSK1379706],0%,80%,21%,19%,14%,0%,27%,13%,34%,0%
CCC(=O)c1c(-c2ccccc2)c2cc(Cl)ccc2c(=O)n1Cc1ccc(C(=O)O)cc1,0%,10%,0%,0%,0%,0%,0%,23%,0%,49%
COc1cc2ncn(-c3cc(OCc4ccncc4)c(C(N)=O)s3)c2cc1OC [GSK336313],23%,0%,0%,25%,0%,0%,0%,4%,26%,0%
O=c1cc(N2CCOCC2)nc2n(Cc3ccc(F)c(Cl)c3)ccn12 [GSK2297099],0%,0%,0%,24%,0%,0%,0%,0%,7%,8%
CN(C)c1cc(-c2ccc3c(N)n[nH]c3c2)nc(N)n1 [GSK2219329],0%,0%,0%,0%,0%,0%,0%,0%,17%,0%
COc1ccc(-c2coc3ccc(-c4nnc(SCc5cccc(C#N)c5)o4)cc23)cc1,0%,0%,0%,20%,0%,26%,8%,0%,14%,10%
COC(=O)c1c(-c2ccccc2)c2cc(C)ccc2c(=O)n1Cc1ccccc1,0%,0%,0%,19%,0%,0%,1%,0%,0%,12%
COc1cc(Nc2nccc(N3CCC(NC(=O)C(C)c4ccc(Cl)cc4)C3)n2)cc(OC)c1OC (centres unmarked) [GSK1379757],26%,3%,52%,39%,0%,0%,0%,0%,20%,0%
Nc1ncnc2c1ncn2-c1cccc2ccccc12 [SKF-97184],0%,32%,12%,9%,0%,0%,6%,25%,0%,31%
FC(F)(F)c1ccc(-c2ncn(CCCN3CCOCC3)c2-c2ccncc2)cc1 [SB-217780],0%,6%,6%,9%,0%,0%,10%,19%,0%,0%
COc1cc(Nc2nccc(N3CCC(NC(=O)C4COc5ccccc5O4)C3)n2)cc(OC)c1OC (centres unmarked) [GSK1379761],65%,70%,0%,70%,4%,13%,40%,0%,44%,0%
Nc1ncnc2c1ncn2-c1ccc(Cl)cc1 [AH2635],0%,13%,0%,3%,0%,0%,0%,0%,31%,0%
Cl.NS(=O)(=O)c1cccc(Nc2cc(-c3ccc(F)cc3)n[nH]2)c1 [GW824645],0%,0%,2%,18%,0%,0%,0%,0%,3%,0%
COc1cc(OC)cc(-c2cc3cnc(N)nc3nc2NC(=O)NC(C)(C)C)c1,47%,0%,0%,0%,0%,0%,0%,0%,0%,0%
